A selection: hits, their analogues and other compounds. The true share with any hit is near 0.75%.
TSHR antagonist: antagonists of human thyroid stimulating hormone receptor. P16473. TSHR-expressing cells, TSH-stimulated cAMP HTRF, 2 h; stronger effect = lower value. activity change, negative = inhibition, % at 11.5 µM. 330,000 compounds, 0.2% hits. AID 504810;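 active = activity change below a set negative limit, meaning inhibition stronger than a set level, cut at about -70% in these data; inconclusive = activity change between two set negative limits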; note: % is set by controls: 0 for no effect and ±100 for the full control effect
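Antagonism was scored as loss of TSH-driven cAMP in TSHR cells, stimulated with 4nM TSH (EC80) for 2 hours at 37 deg C and detected by homogeneous HTRF competition immunoassay.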
PKM2 activator: increases activity of human pyruvate kinase M2. Potency, µM (top dose mostly 57.5 µM), for the others: top-dose activation, actives largely listed as activators. 260,000 compounds, 0.34% hits. AID 1631. purified PKM2, Kinase-Glo ATP luminescence, activation; response scale: 0% is enzyme alone, no compound; note: potency is the fitted concentration of half-maximal effect; % is set by controls: 0 for no effect and ±100 for the full control effect; nearly all actives have a fitted effect of over 55% in size
Target sequence (P14618 whole entry, looked up): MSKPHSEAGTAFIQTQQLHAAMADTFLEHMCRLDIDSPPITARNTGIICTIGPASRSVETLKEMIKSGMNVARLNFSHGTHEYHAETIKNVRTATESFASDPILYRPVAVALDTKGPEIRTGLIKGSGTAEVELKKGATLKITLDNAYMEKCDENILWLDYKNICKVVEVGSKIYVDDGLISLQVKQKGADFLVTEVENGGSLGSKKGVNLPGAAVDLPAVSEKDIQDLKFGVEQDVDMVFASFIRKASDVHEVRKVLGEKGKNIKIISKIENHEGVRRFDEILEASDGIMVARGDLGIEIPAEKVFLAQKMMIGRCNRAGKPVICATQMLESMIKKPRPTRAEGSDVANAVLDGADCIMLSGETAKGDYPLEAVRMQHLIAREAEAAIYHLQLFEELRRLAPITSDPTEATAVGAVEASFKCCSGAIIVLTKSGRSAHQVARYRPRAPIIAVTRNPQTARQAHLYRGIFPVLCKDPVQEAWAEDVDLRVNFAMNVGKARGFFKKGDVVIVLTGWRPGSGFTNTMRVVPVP
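Purified hPK-M2 (>95%) run at intermediate activity with 0.1 mM ADP and 0.5 mM PEP in 50 mM imidazole pH 7.2, KCl, MgCl2; 1 h room temperature. ATP formed read by Kinase-Glo luminescence; normalized to uninhibited and no-enzyme controls.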
uPA generation: inhibitors of cell surface uPA generation | 330,000 compounds, 0.31% hits | Potency, µM (doses to about 38.3 µM), without a hit: at the top dose activity change, negative = inhibition, hits mostly inhibitors | cell surface uPA generation assay, qHTS | AID 540303; active = well fitted inhibition curve with a large enough effect; inconclusive = small, poorly fitted or top-dose-only effect; inactive = no such curve, though single readings can be large or run the other way; tested in mouse RAW 264.7 cells; note: potency is the fitted concentration of half-maximal effect; % is set by controls: 0 for no effect and ±100 for the full control effect; nearly all actives have a fitted effect of over 55% in size
TCR activator: activators of T cell receptors; 330,000 tested, under 10 active; AID 504894; Potency, µM (highest dose often 9.22 µM), inactives show top-dose activation of IL-2 secretion, hits mostly activators; primary human leukocytes, anti-CD3, IL-2 HTRF, 48 h; note: % of control where 0% means no effect
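Primary human leukocytes incubated 48 hr with anti-CD3 beads plus compound, without co-stimulation. Secreted IL-2 measured by HTRF (europium cryptate/d2 anti-IL-2 pair, 320 nm excitation, 665 nm emission).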
Numbers without * were called inactive; ? = inconclusive; . = no result given; [ ] = dose if it differs, or a comment. Unless noted, calls come from the whole dose curve; as a rule, active = well fitted curve in the direction sought with a large enough effect; inconclusive = small, poorly fitted or top-dose-only effect, or another doubt; inactive = no such curve, though single readings can be large; an effect the other way counts as inactive or inconclusive.

SMILES	TSHR antagonist	PKM2 activator	uPA generation	TCR activator
Cc1ccc(-c2nnc(SCC(=O)N/N=C/c3ccccc3C(=O)O)n2-c2ccc(Cl)cc2)cc1	-6	28µM*	-17%	-19%
Cc1c(C(=O)c2ccc(Cl)c(Cl)c2)cnc2cc3c(cc12)OCO3	-16	-26%	-5%	-6%[46.1 µM]
COc1cc(C)c(S(=O)(=O)Nc2ccccc2F)cc1C	-12	28%	-6%	1%
CCc1noc(C)c1C(=O)NNC(=O)c1ccccc1Cl	32	.	-6%	-4%
COc1ccnc2c1c(=O)n(Cc1cccc(Cl)c1)c(=O)n2C	-7	2%[0.46 µM]	12%	8%
CC(=O)N1CCc2cc(Br)cc(S(=O)(=O)N3CCC(C(=O)O)CC3)c21	-106*	1%	2%	5%
O=C1OC(c2ccccc2)=C/C1=C/N1CCOCC1	-3	16µM*	4%	0%[46.1 µM]
COc1ccccc1C(=O)Nc1nc2cc3c(cc2s1)OCCO3	-17	-14%	2.8µM*	-5%
NC(=O)COc1ccccc1/C=C1/SC(=O)N(CC(=O)N2CCc3ccccc3C2)C1=O	-4	20µM*	-7%	-2%
Cc1nc(-c2ccccc2)sc1C(=O)NN	1	0%	10µM*	-3%
O=[N+]([O-])c1ccc(/C=N\NS(=O)(=O)c2ccc(F)cc2)o1	12	-1%	8.9µM*	3%
COC(=O)CCN(C1CCCCC1)S(=O)(=O)c1ccc(S(=O)(=O)N2CCCCC2)cc1	6	28µM*	12%	-4%
CN(CC(=O)Nc1ccc(F)cc1)C(=O)c1ccc(OCc2ccccc2)cc1	4	.	11%	-4%
Cc1nc(-c2ccc(S(=O)(=O)Nc3cccc(Cl)c3)cc2)co1	-13	7.9µM*	5%	-2%
CN(C)CCCNc1cc(-c2ccccc2)nc2cc(-c3cccc(F)c3)nn12	-13	-2%	5µM*	2%
CCN1/C(=C/c2ccc3cc(C)ccc3[n+]2C)Sc2ccc3sccc3c21	-9	-19%	10µM*	14%
CCn1c(=O)n(CC)c2cc(S(=O)(=O)Nc3ccccc3C)c(C)cc21	-8	?	-24%	.
N#CNC(=Nc1cccc(F)c1)SCc1ccccc1F	5	2%	13µM*	-46%[46.1 µM]
CCOC(=O)c1[nH]c2c(c1C)C(=O)CC(c1ccco1)C2 (stereo not drawn)	-1	?	?	0%
O=C(O)CSCC(=O)N1CCN(S(=O)(=O)c2ccccc2)CC1	-3	-1%	-2%	-5%
COc1ccc2c(COC(=O)c3ccc(C)c(S(=O)(=O)N4CCOCC4)c3)cc(=O)oc2c1	.	.	2%	-6%
CCCCS(=O)(=O)N1CCc2nc(COc3ccccc3)c3c(c2C1)CO[C@@H](C)C3	.	-4%[11.5 µM]	.	.
CN(C)/C=C(/C(=O)c1ccc(Cl)cc1Cl)S(=O)(=O)c1ccc(Cl)cc1	2	-6%	-6%	1%
CC(=O)CCc1oc2ccc([N+](=O)[O-])cc2c1-c1ccc(C)o1	-8	2%	2%	1%
Cc1ccc2c(c1)COc1c3ccc(C(=O)N[C@@H](C)CO)cc3nn1-2	7	-17%	4.5µM*	8%
SMILES	TSHR antagonist	PKM2 activator	uPA generation	TCR activator
CCOc1ccc(C(=O)N2CCN(c3cccc(Cl)c3)CC2)cc1	-12	15%	10%	-1%
Cc1sc2ncnc(N3CCN(Cc4ccccc4)CC3)c2c1-c1ccc(F)cc1	-7	14%	-7%	3%
O=C(CSc1nc2ccc(Cl)cc2[nH]1)c1ccc2c(c1)OCO2	-5	7.9µM*	-5%	0%
O=C(N=C1SC2CS(=O)(=O)CC2N1c1ccc(F)cc1)C1CC1 (stereo not drawn)	-109*	0%	4%	5%
O=C(/C=C/c1ccc2c(c1)OCO2)Nc1nc(-c2ccccc2)cs1	-79*	-1%	3%	3%
COCCNC(=O)c1ccc2c3n(nc2c1)-c1ccccc1CO3	-48	-25%	4µM*	-3%
O=C(c1ccncc1)N1N=C(c2ccc(Br)cc2)CC1c1ccccc1O (stereo not drawn)	10	7.9µM*	9%	0%
Cc1ccc(S(=O)(=O)c2ncccc2N)cc1	6	.	7%	-2%
CCN(Cc1ccccc1)S(=O)(=O)c1ccc(C(=O)Nc2nnc(C3CC3)o2)cc1	1	-14%	3.5µM*	6%
COc1cccc(CN(C)C(=O)c2cccc(S(=O)(=O)Nc3cccc(C)c3)c2)c1OC	.	.	3%	6%
N#CC1=C(N)Oc2cc(O)ccc2C1c1ccncc1 (stereo not drawn)	11	20µM*	11%	8%
Cn1c(CSc2nnc(SCc3ccccc3)s2)nc2ccccc21	-9	18µM*	1%	1%
O=[N+]([O-])c1nn(-c2ccc3c(c2)OCCO3)n(O)c1=NC1CCN(Cc2ccccc2)CC1	-9	0%	4.5µM*	0%
CCOc1ccc(NC(=O)CNC(=O)c2ccc([N+](=O)[O-])cc2)cc1	-3	2%	-1%	.
C/[N+]([O-])=C\c1cccc(OCCN2CCN(c3ncc(C(F)(F)F)cc3Cl)CC2)c1	-10	.	-3%	8%
COc1ccccc1NS(=O)(=O)c1cccc(NC(=O)c2[nH]c(C)c(C(C)=O)c2C)c1	6	13µM*	-3%	-3%
Cc1ccc(S(=O)(=O)Nc2ccc3ncccc3c2[N+](=O)[O-])cc1	.	.	6%	-1%
Cc1cc(C2=CC(C)(c3cc(C)oc3C)Nc3nc(C(F)(F)F)nn32)c(C)o1 (stereo not drawn)	-8	22µM*	.	.
CC(C)CC(=O)Nc1nnc(S(=O)(=O)N2CCCCCC2)s1	-6	.	10%	4%
O=C(Cc1ccccc1)Nc1cccc(N2C(=O)C=CC2=O)c1	-71*	2.8µM*	-4%	9%[46.1 µM]
CN[C@H]1CCc2cc(OC)c(OC)c(OC)c2-c2ccc(N(C)CC(OC)OC)c(=O)cc21	1	.	3.5µM*	2%
Cc1cc2nc(-c3ccc[nH]c3=O)[nH]c2cc1C	5	.	0.89µM*	0%
CCn1nc([N+](=O)[O-])c(C(C#N)c2nc3cc(C(F)(F)F)ccc3s2)c(Cl)c1=O (stereo not drawn)	-88*	-13%	.	-3%
COc1cc(OC)c2c(-c3cccc(-c4ccc(CO)cc4)c3)cc(=O)oc2c1	-4	.	0.89µM*	2%[46.1 µM]
COc1ccc(C(C)=O)c(Oc2ccc(S(=O)(=O)N3CCOCC3)cn2)c1	39	.	5%	-4%
SMILES	TSHR antagonist	PKM2 activator	uPA generation	TCR activator
CN(c1ccccc1)S(=O)(=O)c1ccc(NC(=O)c2nc(S(C)(=O)=O)ncc2Cl)cc1	-95*	.	?	7%
CCOC(=O)c1cc(CC)sc1N1C(=O)CC(Sc2ccccc2C(=O)O)C1=O (stereo not drawn)	-8	25µM*	2%	-3%
Cc1onc(-c2cccc(Cl)c2Cl)c1C(=O)O/N=C(\N)c1ccc([N+](=O)[O-])o1	5	-1%	4%	-2%
COc1ccc(-c2nc(Cn3c(SCc4cccc(F)c4)nc4ccncc43)c(C)o2)cc1OC	-6	-8%	-14%	-3%
Nc1n[nH]c(=S)n1/N=C1/C(=O)Nc2ccccc21	-21	-4%	8%	-6%
CCOC(=O)c1nc(C)sc1-c1ccnn1S(=O)(=O)c1ccc(C)cc1	-78*	-1%	-3%	0%
